Reference: PubChem BioAssay (Tox21)
Results filed as inconclusive are left out. Active and inactive are the calls of the source. Unless noted, calls follow the shape of the dose curve; as a rule, active = well fitted curve in the direction sought with a large enough effect in the repeat runs; inconclusive = weak or mixed curves; inactive = no such curve, though single readings can be large; an effect the other way counts as inactive or inconclusive.

What was measured:
[1] = qHTS assay to identify small molecule antagonists of the glucocorticoid receptor (GR) signaling pathway - cell viability counter screen (AID 720693); also: nearly all actives have a fitted effect of over 55% in size
[2] = qHTS assay for identifying genotoxic compounds that show differential cytotoxicity against isogenic chicken DT40 cell lines with known DNA damage response pathways - wild type cell line (AID 743012); also: nearly all actives have a fitted effect of over 60% in size
In short: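 Cytotoxicity in repair-proficient parental chicken DT40 cells serves as the comparator for Rad54/Ku70- and Rev3-deficient lines. Cells were exposed to compounds for 40 h at 37 C/5% CO2, and ATP-based luminescence (CellTiter-Glo) measured viability.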

[3] = qHTS assay for identifying genotoxic compounds that show differential cytotoxicity against isogenic chicken DT40 cell lines with known DNA damage response pathways - Rad54/Ku70 mutant cell line (AID 743015); also: nearly all actives have a fitted effect of over 60% in size
[4] = qHTS assay to identify small molecule antagonists of the androgen receptor (AR) signaling pathway - cell viability counter screen (AID 743033; also: nearly all actives have a fitted effect of over 45% in size)
[5] = qHTS assay to identify small molecule antagonists of the androgen receptor (AR) signaling pathway using the MDA cell line - cell viability counter screen (AID 743041; also: nearly all actives have a fitted effect of over 45% in size)
In short: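 Using the breast carcinoma line MDA-kb2 AR-luc, test chemicals were co-incubated with R1881 for 16 h; CellTiter-Fluor reagent, added at 15.5 h, provided a fluorescence measure of live cells.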

[6] = qHTS assay to identify small molecule antagonists of the thyroid receptor (TR) signaling pathway - cell viability counter screen (AID 743064); also: nearly all actives have a fitted effect of over 50% in size
In short: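 Viability of T3-stimulated (1 nM final) GH3.TRE-Luc cells is measured by CellTiter-Fluor fluorescence after 23.5 h compound exposure at 37 °C plus 30 min reagent incubation.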

[7] = qHTS assay to identify small molecule antagonists of the thyroid receptor (TR) signaling pathway (AID 743065); also: series mostly up to about 70 µM; nearly all actives have a fitted effect of over 55% in size
In short: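 Antagonism measured as loss of luciferase signal in GH3 cells stably carrying a TRE-luciferase reporter, co-treated with compound and T3 (1 nM final) for 23.5 h at 37 C. Viability was read in the same well by CellTiter-Fluor.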

[8] = test system: thyroid hormone receptor (rat, GH3 cells); test: qHTS assay to identify small molecule agonists of the thyroid receptor (TR) signaling pathway (AID 743066; calls by dose curve)
[9] = target: Estrogen receptor (Homo sapiens) (UniProt P03372); test: qHTS assay to identify small molecule antagonists of the estrogen receptor alpha (ER-alpha) signaling pathway (AID 743069; active = well fitted curve in the direction sought with a large enough effect in the signal ratio in the repeat runs, not every such curve was filed as active; the % refers to the signal ratio)
In short: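 Fluorescence intensity from a beta-lactamase FRET substrate served as the read-out. Cells: HEK293 with stably integrated ER-alpha-UAS-bla reporter. Agonist 17beta-estradiol was co-added with compounds; incubation 18 hr at 37C, substrate 2 hr at room temperature.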

[10] = qHTS assay to identify small molecule antagonists of the estrogen receptor alpha (ER-alpha) signaling pathway - cell viability counter screen (AID 743074; calls by dose curve; also: nearly all actives have a fitted effect of over 45% in size)
[11] = target: Estrogen receptor (Homo sapiens) (UniProt P03372); test: qHTS assay to identify small molecule agonists of the estrogen receptor alpha (ER-alpha) signaling pathway (AID 743075; calls by dose curve)
[12] = qHTS assay to identify small molecule antagonists of the estrogen receptor alpha (ER-alpha) signaling pathway using the BG1 cell line (AID 743080; calls by dose curve;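 also: BG1 cells stimulated with 17beta-estradiol alongside compound; series mostly up to about 70 µM; nearly all actives have a fitted effect of over 25% in size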)
In short: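 Readout is ONE-Glo luminescence, taken 30 min at room temperature after reagent addition, preceded by a CellTiter-Fluor viability read; BG1-Luc-4E2 cells had received compound and 17beta-estradiol for 21.5 h at 37 C.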

[13] = qHTS assay to identify small molecule antagonists of the estrogen receptor alpha (ER-alpha) signaling pathway using the BG1 cell line - cell viability counter screen (AID 743081);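 also: compound given together with 17beta-estradiol as the ER stimulus; series mostly up to about 70 µM; nearly all actives have a fitted effect of over 45% in size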
Aromatase (Homo sapiens) = Aromatase (Homo sapiens) (UniProt P11511); test: qHTS assay to identify aromatase inhibitors (AID 743083); also: series mostly up to about 70 µM; nearly all actives have a fitted effect of over 55% in size
[14] = target: Estrogen receptor (Homo sapiens) (UniProt P03372); test: qHTS assay to identify small molecule agonists of the estrogen receptor alpha (ER-alpha) signaling pathway using the BG1 cell line (AID 743079); also: nearly all actives have a fitted effect of over 20% in size
[15] = qHTS assay to identify aromatase inhibitors - cell viability counter screen (AID 743084);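 also: cells stimulated with testosterone during compound exposure; nearly all actives have a fitted effect of over 55% in size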
[16] = target: Androgen receptor (Homo sapiens) (UniProt P10275); test: qHTS assay to identify small molecule antagonists of the androgen receptor (AR) signaling pathway (AID 743035; active = well fitted inhibition curve with a large enough effect in the signal ratio in the repeat runs, not every such curve was filed as active; the % refers to the signal ratio)
In short: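 Steps: seed AR-UAS-bla GripTite HEK293 cells, incubate 4 h at 37C; pin in test compound, then add agonist R1881; incubate 16 h at 37C; add LiveBLAzer B/G FRET substrate, 2 h at room temperature; read fluorescence.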

[17] = target: Androgen receptor (Homo sapiens) (UniProt P10275); test: qHTS assay to identify small molecule agonists of the androgen receptor (AR) signaling pathway using the MDA cell line (AID 743040; also: nearly all actives have a fitted effect of over 20% in size)
In short: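 Stable MMTV-luciferase reporter in MDA-kb2 cells; note the promoter carries GR as well as AR response elements. 16 h compound treatment, 37C, 0% CO2; ONE-Glo luminescence endpoint.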

[18] = qHTS assay for identifying genotoxic compounds that show differential cytotoxicity against isogenic chicken DT40 cell lines with known DNA damage response pathways - Rev3 mutant cell line (AID 743014); also: nearly all actives have a fitted effect of over 55% in size

Measured: Potency

Sequence of Aromatase (Homo sapiens) (P11511 whole entry, looked up): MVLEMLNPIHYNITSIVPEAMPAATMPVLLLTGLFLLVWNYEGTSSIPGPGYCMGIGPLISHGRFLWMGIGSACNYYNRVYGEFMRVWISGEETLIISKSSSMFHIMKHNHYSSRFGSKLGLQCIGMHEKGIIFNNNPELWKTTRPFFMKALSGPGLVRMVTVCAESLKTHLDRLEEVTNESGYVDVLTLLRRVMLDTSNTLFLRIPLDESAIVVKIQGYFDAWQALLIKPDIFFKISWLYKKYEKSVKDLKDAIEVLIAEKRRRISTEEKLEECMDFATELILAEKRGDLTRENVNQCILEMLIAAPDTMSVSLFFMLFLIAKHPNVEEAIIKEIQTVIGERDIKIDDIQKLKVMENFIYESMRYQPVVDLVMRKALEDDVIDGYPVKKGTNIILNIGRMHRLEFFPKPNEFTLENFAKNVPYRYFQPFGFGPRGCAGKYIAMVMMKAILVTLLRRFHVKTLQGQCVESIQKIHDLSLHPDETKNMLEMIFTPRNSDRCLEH
Sequence of Androgen receptor (Homo sapiens) (P10275 whole entry, looked up): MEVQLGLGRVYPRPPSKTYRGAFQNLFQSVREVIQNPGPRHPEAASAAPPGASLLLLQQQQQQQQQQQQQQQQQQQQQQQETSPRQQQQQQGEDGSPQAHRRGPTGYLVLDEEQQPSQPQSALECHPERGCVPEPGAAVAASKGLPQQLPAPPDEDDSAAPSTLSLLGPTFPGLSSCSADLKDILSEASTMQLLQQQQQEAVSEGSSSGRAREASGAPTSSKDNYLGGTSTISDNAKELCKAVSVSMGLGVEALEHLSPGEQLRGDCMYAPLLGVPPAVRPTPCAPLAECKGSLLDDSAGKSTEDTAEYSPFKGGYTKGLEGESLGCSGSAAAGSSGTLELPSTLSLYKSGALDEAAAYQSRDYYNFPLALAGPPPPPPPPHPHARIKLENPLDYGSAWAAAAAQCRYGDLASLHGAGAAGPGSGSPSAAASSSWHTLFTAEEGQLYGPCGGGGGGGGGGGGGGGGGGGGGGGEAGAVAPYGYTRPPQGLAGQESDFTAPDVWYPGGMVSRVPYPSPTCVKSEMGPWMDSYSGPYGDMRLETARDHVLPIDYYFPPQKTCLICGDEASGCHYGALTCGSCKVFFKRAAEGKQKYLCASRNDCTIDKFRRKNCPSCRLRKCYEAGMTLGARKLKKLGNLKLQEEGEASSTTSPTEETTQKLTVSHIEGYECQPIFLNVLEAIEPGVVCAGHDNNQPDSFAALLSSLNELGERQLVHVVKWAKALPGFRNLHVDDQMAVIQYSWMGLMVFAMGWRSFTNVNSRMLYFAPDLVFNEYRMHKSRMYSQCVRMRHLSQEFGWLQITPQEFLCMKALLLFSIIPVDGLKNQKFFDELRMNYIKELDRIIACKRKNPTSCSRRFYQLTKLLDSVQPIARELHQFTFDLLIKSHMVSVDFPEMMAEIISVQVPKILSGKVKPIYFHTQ
Sequence of Estrogen receptor (Homo sapiens) (P03372 whole entry, looked up): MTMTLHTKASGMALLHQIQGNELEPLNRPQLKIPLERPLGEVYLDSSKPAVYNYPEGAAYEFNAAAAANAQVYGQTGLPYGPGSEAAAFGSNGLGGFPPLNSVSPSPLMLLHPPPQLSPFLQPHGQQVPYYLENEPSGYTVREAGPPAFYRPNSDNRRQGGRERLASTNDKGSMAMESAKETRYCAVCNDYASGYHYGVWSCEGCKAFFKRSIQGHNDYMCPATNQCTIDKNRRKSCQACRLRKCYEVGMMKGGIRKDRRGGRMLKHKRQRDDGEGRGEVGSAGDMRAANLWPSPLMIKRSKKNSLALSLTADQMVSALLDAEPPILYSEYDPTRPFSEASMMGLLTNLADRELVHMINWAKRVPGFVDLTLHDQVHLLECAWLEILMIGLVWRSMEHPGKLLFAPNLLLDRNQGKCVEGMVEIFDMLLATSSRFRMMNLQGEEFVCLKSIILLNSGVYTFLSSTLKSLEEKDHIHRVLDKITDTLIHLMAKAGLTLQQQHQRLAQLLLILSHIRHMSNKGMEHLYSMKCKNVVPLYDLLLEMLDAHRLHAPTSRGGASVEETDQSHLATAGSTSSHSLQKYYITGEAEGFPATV

[O-][n+]1cccc(CO)c1
inactive: [1] | [2] | [3] | [4] | [5] | [6] | [7] | [8] | [9] | [10] | [11] | [12] | [13] | Aromatase (Homo sapiens)

CC(=O)NC(=O)c1ccccc1O
inactive: [1] | [2] | [3] | [4] | [5] | [6] | [7] | [8] | [9] | [10] | [11] | [14] | [12] | [13] | Aromatase (Homo sapiens) | [15]

COc1ccc2cc1Oc1cc3c(cc1OC)CC[N+](C)(C)[C@H]3Cc1ccc(cc1)Oc1c(OC)c(OC)cc3c1[C@@H](C2)[N+](C)(C)CC3
inactive: [1] | [2] | [3] | [4] | [5] | [6] | [7] | [8] | [9] | [10] | [11] | [14] | [12] | [13] | Aromatase (Homo sapiens) | [15]

CN1[C@@H]2CC[C@H]1CC(OC(=O)C(O)c1ccccc1)C2 (stereo partly drawn)
inactive: [1] | [2] | [3] | [4] | [5] | [6] | [7] | [8] | [9] | [10] | [11] | [14] | [12] | [13] | Aromatase (Homo sapiens) | [15]

O=S(=O)(O)c1cccc(S(=O)(=O)O)c1
inactive: [1] | [2] | [3] | [4] | [16] | [17] | [5] | [6] | [7] | [8] | [9] | [10] | [11] | [14] | [12] | [13] | Aromatase (Homo sapiens) | [15]

CCCC(C)C(=O)OCC (stereo not drawn)
inactive: [1] | [2] | [3] | [4] | [5] | [6] | [7] | [8] | [9] | [10] | [11] | [14] | [13] | Aromatase (Homo sapiens) | [15]

CC[C@H]1OC(=O)[C@H](C)[C@@H](O[C@H]2C[C@@](C)(OC)[C@@H](O)[C@H](C)O2)[C@H](C)[C@@H](O[C@@H]2O[C@H](C)C[C@H](N(C)C)[C@H]2O)[C@](C)(OC)C[C@@H](C)C(=O)[C@H](C)[C@@H](O)[C@]1(C)O
inactive: [1] | [18] | [3] | [4] | [5] | [6] | [7] | [8] | [9] | [10] | [11] | [14] | [12] | Aromatase (Homo sapiens) | [15]

CC(CC=O)CC(C)(C)C (stereo not drawn)
inactive: [1] | [2] | [3] | [4] | [5] | [6] | [7] | [8] | [9] | [11] | [14] | [13] | Aromatase (Homo sapiens) | [15]

O=C(O)Cc1csc(-c2ccc(Cl)cc2)n1
inactive: [1] | [2] | [3] | [16] | [17] | [5] | [6] | [7] | [8] | [9] | [10] | [11] | [14] | [12] | [13] | Aromatase (Homo sapiens) | [15]

[Ca+2]
inactive: [1] | [2] | [3] | [4] | [5] | [6] | [7] | [8] | [10] | [13] | Aromatase (Homo sapiens) | [15]

FB(F)F
inactive: [1] | [2] | [3] | [4] | [5] | [6] | [8] | [9] | [10] | [11] | [14] | [12] | [13] | Aromatase (Homo sapiens) | [15]

CN1C(C)(C)CC(O)CC1(C)C
inactive: [1] | [2] | [3] | [4] | [5] | [6] | [9] | [10] | [11] | [14] | [12] | [13] | Aromatase (Homo sapiens) | [15]

C=CN1CCCCCC1=O
inactive: [1] | [2] | [3] | [4] | [6] | [10] | [13]

O=C(c1ccccc1O)c1ccccc1O
inactive: [1] | [2] | [4] | [17] | [5] | [7] | [8] | [10] | [11] | [14] | [12] | [13] | [15]

CC(=O)OCC(=O)[C@@]1(O)[C@H](C)C[C@H]2[C@@H]3CCC4=CC(=O)C=C[C@]4(C)[C@@]3(F)[C@@H](O)C[C@@]21C
inactive: [1] | [2] | [3] | [4] | [5] | [6] | [7] | [8] | [10] | [13] | Aromatase (Homo sapiens) | [15]

CC1(C)[C@@H]2CC[C@@]1(C)[C@H](O)C2
inactive: [1] | [2] | [3] | [4] | [5] | [6] | [7] | [8] | [10] | [13] | Aromatase (Homo sapiens) | [15]

CCCn1cc[n+](C)c1C
inactive: [1] | [2] | [3] | [4] | [5] | [6] | [7] | [8] | [10] | [13] | Aromatase (Homo sapiens) | [15]

C=COCC1CCC(COC=C)CC1 (stereo not drawn)
inactive: [1] | [2] | [4] | [5] | [6] | [7] | [8] | [9] | [10] | [11] | [14] | [12] | [13] | Aromatase (Homo sapiens) | [15]
